Source: PubChem BioAssay AID651871 (Sanford-Burnham Center for Chemical Genomics, 2012)
Where “and” joins values, the source holds several entries; their conditions need not be identical. Identical values can stand only once.

Each compound was assayed on HL-1 (assay: protection of cardiomyocytes from stress damage, SAR follow-up, cell-based, panel, H9c2 and HL-1, ATP luminescence, set 2 (AID 651871;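 also: cells exposed to stressor for 2 h before ATP readout; reference of the scale not given here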)). Conditions: H9c2/HL-1 cardiomyocytes, 2-deoxyglucose stress, with 2-deoxyglucose, run 14, at 79 µM (top of the series).
`CCOC(=O)c1cccc(NC(=O)CNC(=O)c2cc(-c3cc(OC)c(OC)c(OC)c3)nc3ccccc23)c1` showed an activity (protection/inhibition) of 83.5%.
Compound `COc1ccc2nc(-c3cc(OC)c(OC)c(OC)c3)cc(C(=O)NCC(=O)Nc3ccc(C(C)=O)cc3)c2c1` has an activity (protection/inhibition) of 66%.
`COc1ccc2c(c1OC)C(=O)N1c3ccccc3C(=O)N(Cc3cccc(Cl)c3Cl)C21` (stereo not drawn) was tested, and the activity (protection/inhibition) was 56.3% and -4.31%.
